An excerpt weighted towards active compounds, which were near 4.1% of everything screened.
Pyk2 oligo antag – Pyk2 (human) oligomerization antagonism | z-score (the deposit names both 25 µM and 10 µM) | 99,000 compounds, 0.83% hits | Q14289 | Q293 cells, Pyk2 FERM NanoBiT luminescence; active compounds read low | AID 1347419;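 active = Z-score of -3 or lower, scaled per plate to the spread of control and sample wells; inactive = z-score above -3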;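 also: negative z-score means lost luminescence so less FERM oligomerization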
Cav32 inh – inhibitors of human Cav3.2 T-type calcium channel | O95180 | Cav3.2-expressing cells, Fluo-4 calcium fluorescence FDSS; active compounds read low | B-score at 10 µM | 100,000 compounds, 4% hits | AID 449739;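 active = single-dose well whose peak fluorescence ratio is a statistical outlier from its plate by either plate-standardised score or position-corrected B-score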
MRP-1 activ – MRP-1 activation; H69AR cells + doxorubicin, viability rescue, CellTiter-Glo; viability increase, % at 10 µM; 140,000 compounds, 0.61% hits;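 active = viability gain under doxorubicin at or above a set limit, the compound median plus 3 SD, cut at about 4.7% in these data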;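 also: MRP-1 overexpressing cells given doxorubicin 25 µM after compound pretreatment; 18-22 h compound pretreatment then 72 h with doxorubicin before readout; 0% = doxorubicin-only wells and 100% = vehicle-treated cells without doxorubicin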
CD11b adhes enh – CD11b/CD18-fibrinogen binding enhancement; P05107+P11215; K562 CD11b/CD18 adhesion to fibrinogen, ATPlite luminescence; activation, % at 10 µM; 93,000 compounds, 0.07% hits;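 active = 10 µM primary screen giving 50% or more activity, confirmed by 40% or more on retest at that dose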
Target sequence (P05107 whole entry, looked up, other chains not shown): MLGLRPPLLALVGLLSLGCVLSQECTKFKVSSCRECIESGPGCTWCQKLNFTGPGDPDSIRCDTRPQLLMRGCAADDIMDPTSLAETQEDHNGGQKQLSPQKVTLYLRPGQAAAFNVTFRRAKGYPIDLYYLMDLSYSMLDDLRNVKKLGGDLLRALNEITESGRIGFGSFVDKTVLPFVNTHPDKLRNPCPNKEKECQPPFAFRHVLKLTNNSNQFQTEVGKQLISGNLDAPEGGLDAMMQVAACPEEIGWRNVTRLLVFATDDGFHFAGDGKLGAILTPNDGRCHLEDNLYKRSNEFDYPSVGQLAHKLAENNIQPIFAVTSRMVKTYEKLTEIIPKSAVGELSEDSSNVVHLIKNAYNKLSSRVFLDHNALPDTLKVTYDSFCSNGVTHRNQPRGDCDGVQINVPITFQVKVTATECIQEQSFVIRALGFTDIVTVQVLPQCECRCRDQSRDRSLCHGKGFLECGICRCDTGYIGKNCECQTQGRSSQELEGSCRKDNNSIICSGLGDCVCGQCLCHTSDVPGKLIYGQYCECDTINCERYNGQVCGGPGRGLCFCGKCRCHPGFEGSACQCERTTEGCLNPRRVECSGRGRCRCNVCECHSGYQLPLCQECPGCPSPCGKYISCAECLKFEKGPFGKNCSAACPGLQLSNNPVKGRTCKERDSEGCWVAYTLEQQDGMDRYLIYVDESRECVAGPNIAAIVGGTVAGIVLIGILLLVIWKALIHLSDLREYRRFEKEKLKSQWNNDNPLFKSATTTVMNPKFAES
CD11b adhes inh – inhibitors of human CD11b/CD18 binding to fibrinogen | P05107+P11215 | K562 CD11b/CD18 adhesion to fibrinogen, ATPlite luminescence; Mn2+ added to activate the integrin | inhibition, % at 10 µM | 93,000 compounds, 0.54% hits | AID 1497;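 active = primary inhibition of 50% or more at 10 µM, then 40% or more on retest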
MRP resist rev – reverses drug resistance mediated by MRP. H69AR cells + 2 uM doxorubicin, CellTiter-Glo, 72 h. differential viability (reversal), % at 10 µM. 85,000 compounds, 0.04% hits. AID 602;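 active = viability drop by adding the cancer drug above about 55%, with treated viability meeting a 40% cutoff, limit read from the data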;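 also: viability without doxorubicin minus viability with 2 µM doxorubicin for each compound; larger differential means the compound sensitizes cells more to doxorubicin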
* hit, by the source's call; · = not tested or not shown.

SMILES	Pyk2 oligo antag	Cav32 inh	MRP-1 activ	CD11b adhes enh	CD11b adhes inh	MRP resist rev
CC1CC(C)CN(C(=O)c2ccccc2Nc2ccc(SC(F)F)cc2)C1 (stereo unspecified)	-1.4	-4.2*	-4	·	·	0
Cn1c(C(=O)N2CCCC(C(=O)NCCc3ccccc3)C2)cc2sccc21 (stereo unspecified)	0.06	0.14	-5	·	·	-38
CC1(C)CC(C(CCN(Cc2ccccc2)C(=O)c2ccco2)c2ccc(F)cc2)CCO1 (stereo unspecified)	·	·	-5	·	·	·
COc1ccccc1C1CN=NC12CCCc1ccccc1C2=O (stereo unspecified)	-0.34	-4.7*	-1	2	-9	·
Cc1cc(OCC(=O)Nc2ccncc2)ccc1Br	1.2	-2.1	1	-10	77*	-7
COc1cc2c(OC(C)=O)c3c(c(-c4ccc5c(c4)OCO5)c2cc1OC)C(=O)OC3	·	1.1	·	·	·	·
COc1cc(Br)cc(C=Nc2cccc(C(F)(F)F)c2)c1O	·	·	0	·	·	·
Cc1ccc(S(=O)(=O)N2CCCOC2CNC(=O)C(=O)NCCc2c[nH]c3ccccc23)cc1 (stereo unspecified)	·	·	-3	·	·	·
CCSc1nc(-c2ccccc2)c(C#N)c(=O)[nH]1	-0.06	-0.72	0	-1	-3	21
Clc1ccc(OCCN2CCN(c3ncnc4sccc34)CC2)cc1	1	-1.2	0	-8	99*	·
CCOC(=O)c1sc2ncn(C(CC)C(=O)OC)c(=O)c2c1C (stereo unspecified)	-0.79	0.22	2	-2	10	-1
COc1ccc(OC)c(/C(O)=C/C(=O)C(=O)Nc2ccccc2OC)c1	0.88	-8.5*	-4	1	-17	13
COc1ccc(-n2c(Cc3cccn3C)nnc2SCC(=O)Nc2ccc(C)c(Cl)c2)cc1	·	-4.2*	-5	10	10	-13
OCCn1c(CSc2nnc(-c3ccco3)n2-c2ccccc2)nc2ccc(Cl)cc21	-0.78	0.015	-1	4	10	-21
CCCOc1ccc(C2C(C(=O)OC)=CN(CCOC)C=C2C(=O)OC)cc1	-3.5*	-1.3	-1	·	·	2
Cn1c(COc2nnc(-c3ccc(Cl)cc3)c3ccccc23)nc2ccccc21	0.03	·	-2	-7	4	·
COc1ccc2c(c1)C(=O)/C(=C/C=C/c1ccccc1)CC2	0.26	-4.7*	-2	·	·	-28
CCCc1nnc(NC(=O)CN2CCOCC2)s1	1.4	-0.044	1	·	·	·
Cn1cc(Br)c(C(=O)NNC(=O)c2ccc(Cl)cc2)n1	·	·	6.4*	·	·	·
CCCCNC(=O)CS(=O)Cc1nc(-c2ccc(C)cc2)oc1C (stereo unspecified)	·	-2.4	-2	-2	-11	11
Cc1cc(C(=O)CSc2nnc(-c3cccs3)o2)c(C)n1-c1ccccc1	0.75	-5.1*	-4	-12	95	10
Cc1ccc(S(=O)(=O)NC(CC(C)C)C(=O)NCc2ccco2)cc1 (stereo unspecified)	-0.23	0.99	-3	-2	-6	-8
C/C(=N\NC(=O)c1cccc(Cl)c1)c1cccc(NC(=O)C(C)C)c1	-0.51	0.39	2	·	·	·
C=CCNc1nc2c(c(=O)n(C)c(=O)n2C)n1CCCCCC	-0.79	0.016	-2	-4	68*	·
O=C(CN1C(=O)CNC1=O)Nc1cccc(C(F)(F)F)c1	-0.44	-0.089	-1	-4	-21	3
SMILES	Pyk2 oligo antag	Cav32 inh	MRP-1 activ	CD11b adhes enh	CD11b adhes inh	MRP resist rev
COc1ccc(S(=O)(=O)C(C#N)c2nc3ccccc3nc2N2CCCC(C)C2)cc1 (stereo unspecified)	-0.79	-4.6*	-3	·	·	6
NS(=O)(=O)c1ccc(NCc2ccccc2OCc2ccc(F)cc2)cc1	-0.65	-3.1	-1	-6	65*	·
O=C(NC1CCCCC1)C(c1cccs1)N(C(=O)Cc1c[nH]c2ccccc12)c1ccc(F)cc1 (stereo unspecified)	-1.9	-2.8	-5	0	-1	·
O=C(Nc1ccccc1O)c1ccccc1O	-0.89	-0.85	-4	-4	69*	-20
O=C(CCS(=O)(=O)c1ccc(Br)cc1)N1CCN(c2ccccc2Cl)CC1	0.29	-5.7*	0	-1	8	1
CCN(CC)S(=O)(=O)c1cccc(NC(=O)C(=O)c2c(-c3ccccc3)cc3ccccn23)c1	0.34	·	4	4	10	·
COc1ccc(CCNc2oc(COc3ccccc3F)nc2C#N)cc1	-0.52	-5.9*	0	1	-4	1
CCc1ccc(-c2nc(CN3CCC(C(=O)NCc4ccc(F)cc4)CC3)c(C)o2)cc1	-0.78	-7.3*	-2	-4	10	-8
Cc1nn(-c2ccccc2)c(C)c1/C=N/NC(=O)c1cc(-c2cccc3ccccc23)n[nH]1	·	·	0	70	-3	·
Cc1nn(-c2cc(N3CCCCC3)ccc2N)c(=O)c2ccccc12	-0.1	-0.065	-1	·	·	·
O=C1CCCC(O)=C1N=Nc1ccc2c(c1)OCO2	·	·	7.7*	0	5	·
CCOC(=O)COc1ccc(S(=O)(=O)NCc2cccnc2)cc1	1.1	0.57	0	-1	4	-6
Cc1ccccc1-c1nc(CS(=O)(=O)CC(=O)N(C)C2CCCCC2)c(C)o1	·	-7.3*	0	3	36	13
Cc1cc(C)n(CCc2nc(-c3cccs3)cs2)n1	0.67	-0.59	2	·	·	17
CC(=O)N1CCN(c2ccccc2NC(=O)COc2ccc(Cl)cc2Cl)CC1	-2.5	-4.7*	-6	0	7	-16
O=[N+]([O-])c1cn(Cc2ccccc2)cn1	·	·	-1	·	·	·
COc1cccc(CN(C(=O)Cc2c[nH]c3ccccc23)C(C(=O)NC2CCCCC2)c2cccs2)c1 (stereo unspecified)	-1.8	-6.6*	-5	-4	1	·
CCc1cccc(C)c1NC(=S)NCCc1c(C)[nH]c2ccc(C)cc12	·	-3.4*	-3	·	·	·
COc1ccc(C2CC(C(F)(F)F)n3nc(C(=O)Nc4c(C)n(C)n(-c5ccccc5)c4=O)c(Cl)c3N2)cc1 (stereo unspecified)	·	·	0	·	·	·
COc1ccc(NS(=O)(=O)c2cc([N+](=O)[O-])ccc2N/N=C\c2c(C)[nH]c3ccccc23)cc1	-2.8	0.026	-6	-3	14	·
CC(Sc1ccc(Cl)cc1)C(=O)Nc1ccc2c(c1)OCO2 (stereo unspecified)	0.5	-5.8*	-2	·	·	10

Compound activity deposited in PubChem BioAssay by several laboratories.
